TGFb inhibitor: inhibitors of TGF-b signaling | HepG2 CAGA-GFP TGF-b/SMAD3 reporter, GFP fluorescence, 18 h; TGF-beta stimulated, 500 pg/mL final | Potency, µM (top dose mostly 46.1 µM), hits mostly inhibitors | 410,000 compounds, 1.2% hits | AID 588855; note: nearly all actives have a fitted effect of over 65% in size
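HEPG2 CAGA-GFP, 1000 cells/well; 2 h settle, 37 C; cpd via pin tool; TGF-b 500 pg/mL final; 18 h, 37 C; GFP imaging ex488/em500-530; %Activity normalised to -TGF-b and +DMSO controls; CRC fit, curve class.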
HepG2 viability: kills HepG2 cells in TGF-b inhibitor counter-screen; HepG2 CAGA-GFP viability, ATP luminescence, 18 h; Potency, µM (highest dose often 46.1 µM), actives largely listed as cytotoxic; 410,000 compounds, 0.76% hits
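CellTiter-Glo luminescence gave cytotoxicity after 18 hours at 37 degrees C. The cells were HepG2 CAGA-GFP in 1% FBS DMEM, stimulated with 500 pg/mL TGF-beta after compound addition. %Activity was normalised to no-cell wells (complete cell-killing) and DMSO (no toxicity), and curves were fitted and classified.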
TDP1 cell CPT: growth inhibition of DT40 Tdp1-/-;hTDP1 cells with camptothecin (screen for TDP1 inhibitors); chicken DT40 Tdp1-/-;hTDP1 cells + 20 nM CPT, ATP luminescence, 48 h; Potency, µM (doses to about 46.2 µM), hits mostly inhibitors; 420,000 compounds, 12% hits; AID 686979; note: nearly all actives have a fitted effect of over 55% in size
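Cell growth measured by CellTiter-Glo luminescence after a minimum 48 h, 37 C compound exposure with 20 nM CPT in Tdp1-knockout DT40 cells stably expressing hTDP1, seeded 400/well; qHTS titration format.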
DT40 TDP1 no CPT: qHTS for Inhibitors of human tyrosyl-DNA phosphodiesterase 1 (TDP1): qHTS in cells in absence of CPT | Potency, µM (series often up to 46.2 µM), hits mostly inhibitors | 420,000 compounds, 15% hits | DT40 Tdp1-/- hTDP1 cells, no CPT, ATP luminescence, 48 h; note: nearly all actives have a fitted effect of over 55% in size
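Luminescent ATP content (CellTiter-Glo) served as the growth readout. Knockout chicken DT40 cells expressing human TDP1 were exposed to compounds without camptothecin for a minimum 48 hr at 37 °C.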
HT1080 IDH1KD tx: toxicity to HT-1080 IDH1 knockdown cells (counter line); Potency, µM (top dose mostly 46.1 µM), actives largely listed as cytotoxic; HT-1080 IDH1 knockdown viability, ATP luminescence, 48 h; 360,000 compounds, 2% hits; AID 686971
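CellTiter-Glo luminescence after 48 h compound exposure at 37 degrees C of IDH1-knockdown HT-1080 cells in 5% FBS RPMI. %Activity scaled between DMSO wells and cell-free media wells, with curves fitted and assigned curve classes.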
HT1080-NT tox: kills 2HG-producing HT-1080-NT fibrosarcoma cells; 360,000 compounds, 1.6% hits; HT-1080-NT fibrosarcoma viability, CellTiter-Glo ATP luminescence, 48 h; Potency, µM (titrated, usually from 46.1 µM), usual class: cytotoxic;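 note: NT is the 2HG producing partner of a matched IDH1 knockdown line; nearly all actives have a fitted effect of over 55% in size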
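Read-out is CellTiter-Glo luminescence after 10 minutes at room temperature, following 48 hours' compound treatment of HT-1080-NT cells (750 cells/well, RPMI, 5% FBS, 37 degrees C).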
Of the large screens only hits and unclear results are named; the others gave an inactive call; ! = a repeat was not active. Only some compounds are listed: those with a hit (about 17% of all), similar ones and a draw of the others. Calls come from the whole dose curve; as a rule, active = well fitted curve in the direction sought with a large enough effect; inconclusive = small, poorly fitted or top-dose-only effect, or another doubt; inactive = no such curve, though single readings can be large; an effect the other way counts as inactive or inconclusive.

COc1ccccc1CN1CCCC2(CCN(C(C)=O)CC2)C1	none (no result: TGFb inhibitor, HepG2 viability, HT1080 IDH1KD tx, HT1080-NT tox)
Cc1cccc(/C=N/NC(=O)c2ccc(NC(=O)c3cccc(Cl)c3)cc2)n1	TGFb inhibitor inconclusive, HT1080 IDH1KD tx inconclusive
O=c1c(-c2ccccc2)nc2ccccc2n1C(c1ccccn1)c1nc2ccccc2[nH]1 (stereo not drawn)	TDP1 cell CPT inconclusive, DT40 TDP1 no CPT 9.2µM (no result: TGFb inhibitor, HepG2 viability)
CS/C(Nc1cc(Cl)ccc1Cl)=C(/C#N)C(=O)c1ccco1	TDP1 cell CPT 9.2µM, DT40 TDP1 no CPT 16µM, HT1080 IDH1KD tx inconclusive
CCN(CC)CCNCc1ccc(-c2ccc(Cl)cc2)o1	TDP1 cell CPT inconclusive, DT40 TDP1 no CPT inconclusive, HT1080 IDH1KD tx inconclusive, HT1080-NT tox 16µM
Cc1ccc(C)c2[nH]c(=O)c(CN(CC3CCCO3)S(=O)(=O)c3ccc4c(c3)OCCO4)cc12 (stereo not drawn)	TGFb inhibitor inconclusive, TDP1 cell CPT inconclusive, DT40 TDP1 no CPT 16µM
CN1CCN(c2ccccc2NC(=O)c2sc3ccccc3c2Cl)CC1	TDP1 cell CPT inconclusive, DT40 TDP1 no CPT 21µM, HT1080 IDH1KD tx inconclusive, HT1080-NT tox inconclusive
C[C@H](CO)N1C[C@H](C)[C@@H](CN(C)Cc2ccc(C(=O)Nc3ccccc3N)cc2)Oc2c(NC(=O)C3CCCCC3)cccc2C1=O	TDP1 cell CPT 15µM, DT40 TDP1 no CPT 15µM
CC(C)N1CCc2c(sc(NC(=O)c3ccc4ccccc4c3)c2C(N)=O)C1	HepG2 viability 11µM, TDP1 cell CPT 15µM, DT40 TDP1 no CPT inconclusive, HT1080 IDH1KD tx inconclusive, HT1080-NT tox inconclusive
S=C(NN=C1CCCCCC1)Nc1ccc(Cl)cc1	TDP1 cell CPT 29.1µM, DT40 TDP1 no CPT 29.1µM, HT1080-NT tox inconclusive
CC(Nc1cc(N2CCN(C(=O)C(C)(C)C)CC2)ccc1[N+](=O)[O-])c1ccccc1 (stereo not drawn)	TGFb inhibitor inconclusive, TDP1 cell CPT inconclusive, DT40 TDP1 no CPT 23.1µM
O=C(O)c1cccc(NC(=S)N/N=C/c2ccccc2OCc2cccc(Br)c2)c1	TGFb inhibitor inconclusive, TDP1 cell CPT 23µM, DT40 TDP1 no CPT inconclusive
COc1ccc2c3n(nc2c1)CCN=C3c1ccc(Cl)cc1	none
COc1ccc(C(=O)N2CCC3(CCCN(c4ccncc4)C3)CC2)cc1	TDP1 cell CPT inconclusive, DT40 TDP1 no CPT 18µM (no result: TGFb inhibitor, HepG2 viability, HT1080 IDH1KD tx, HT1080-NT tox)
Cc1cc(-c2nnc3n2N=C(c2ccc(-c4ccccc4)cc2)CS3)n[nH]1	TGFb inhibitor inconclusive, TDP1 cell CPT 23µM, DT40 TDP1 no CPT 15µM, HT1080 IDH1KD tx inconclusive, HT1080-NT tox 23µM
COC(=O)c1cc(S(=O)(=O)NCCN2CCN(c3ccccc3F)CC2)c[nH]1	TDP1 cell CPT inconclusive
COc1ccc(N2CCN(C(=O)COC(=O)Cc3c(F)cccc3Cl)CC2)cc1	TDP1 cell CPT inconclusive
CCC(C)(C)C1CCC(=NNC(=S)Nc2ccccc2)CC1 (stereo not drawn)	TDP1 cell CPT inconclusive, DT40 TDP1 no CPT 14.6µM
COc1ccc(CCNC(=O)COC(=O)c2cc(Cl)nc(Cl)c2)cc1	none
CC(=O)Nc1ccc(N=Nc2ccccc2)cc1[N+](=O)[O-]	HT1080-NT tox inconclusive
COC(=O)C1=C(C)N2C(=O)CSC2=NC1c1ccc2c(c1)OCO2 (stereo not drawn)	none
CCN(CC)C(=S)Nc1ccc(OC(F)F)cc1	none

Compound activity (PubChem BioAssay)
